Among the targets are PKR(1-2) (Homo sapiens, UniProt P19525); DDX9(1)/DHX9 (Homo sapiens, UniProt Q08211); hnRNP E1(1-2) (Homo sapiens, UniProt Q15365); RBMY1A1 / RBMY1B (Homo sapiens, UniProt P0DJD3); SRSF10 (Homo sapiens, UniProt O75494); DDX9(2)/DHX9 (Homo sapiens, UniProt Q08211).
Test in all cases: protein domain microarray probed with biotinylated miRNA; Domain array: 20 mM Tris-HCl pH 7.4, 200 mM KCl, 0.2 mM EDTA, 0.05% NP40, 2 ug/ul heparin, overnight 4 C. ORF array: PBS pH 7.0 with RNase inhibitor, 100 ng RNA; high values mean tight binding
Common to all, as to details: ssRNA

The next assay addresses T1, PPRC1 (Homo sapiens, UniProt Q5VV67).
T1 sequence: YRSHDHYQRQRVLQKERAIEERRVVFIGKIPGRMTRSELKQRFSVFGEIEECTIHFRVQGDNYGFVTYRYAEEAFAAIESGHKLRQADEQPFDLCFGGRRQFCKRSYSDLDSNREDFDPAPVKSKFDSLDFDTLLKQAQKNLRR

The target of a further assay is T2, RBM26(1) (Homo sapiens, UniProt Q5T8P6).
T2 sequence: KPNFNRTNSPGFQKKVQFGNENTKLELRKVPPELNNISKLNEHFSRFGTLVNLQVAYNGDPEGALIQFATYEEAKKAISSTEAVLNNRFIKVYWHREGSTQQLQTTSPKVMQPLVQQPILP

A further assay has as its target T3, ZNF638 (Homo sapiens, UniProt Q14966).
T3 sequence: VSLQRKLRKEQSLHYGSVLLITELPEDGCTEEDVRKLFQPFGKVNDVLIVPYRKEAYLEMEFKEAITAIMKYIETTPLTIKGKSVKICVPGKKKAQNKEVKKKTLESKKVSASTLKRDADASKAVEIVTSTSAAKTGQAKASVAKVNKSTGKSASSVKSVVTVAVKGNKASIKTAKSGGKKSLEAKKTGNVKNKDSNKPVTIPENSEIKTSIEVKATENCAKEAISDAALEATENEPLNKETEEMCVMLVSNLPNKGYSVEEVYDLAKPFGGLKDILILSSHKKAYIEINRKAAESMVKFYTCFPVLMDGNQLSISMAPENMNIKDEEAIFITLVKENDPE

Another assay has as its target T4, TIA1 (Homo sapiens, UniProt P31483).
T4 sequence: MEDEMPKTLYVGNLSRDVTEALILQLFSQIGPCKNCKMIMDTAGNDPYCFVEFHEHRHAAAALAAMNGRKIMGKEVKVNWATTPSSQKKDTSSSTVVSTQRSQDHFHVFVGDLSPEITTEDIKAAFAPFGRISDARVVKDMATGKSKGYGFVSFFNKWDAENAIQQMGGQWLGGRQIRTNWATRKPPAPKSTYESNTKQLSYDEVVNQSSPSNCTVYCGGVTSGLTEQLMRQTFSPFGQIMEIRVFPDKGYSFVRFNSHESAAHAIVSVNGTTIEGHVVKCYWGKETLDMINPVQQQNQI

Another assay addresses T5, ADAR(3) (Homo sapiens, UniProt P55265).
T5 sequence: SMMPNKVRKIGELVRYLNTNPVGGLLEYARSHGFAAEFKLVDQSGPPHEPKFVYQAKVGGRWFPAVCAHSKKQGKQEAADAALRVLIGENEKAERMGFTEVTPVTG

A further assay has as its target T6, SETD1B (Homo sapiens, UniProt Q9UPS6).
T6 sequence: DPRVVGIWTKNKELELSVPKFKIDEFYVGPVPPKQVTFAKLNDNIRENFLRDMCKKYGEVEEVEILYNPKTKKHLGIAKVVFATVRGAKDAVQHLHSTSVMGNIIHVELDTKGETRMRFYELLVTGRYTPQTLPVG

The target in the next assay is T7, ADAR(2) (Homo sapiens, UniProt P55265).
T7 sequence: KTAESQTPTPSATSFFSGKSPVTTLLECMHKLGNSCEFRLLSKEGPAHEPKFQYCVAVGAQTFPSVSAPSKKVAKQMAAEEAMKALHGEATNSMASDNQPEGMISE

For a further assay, the target named is T8, RBM33 (Homo sapiens, UniProt Q96EV2).
T8 sequence: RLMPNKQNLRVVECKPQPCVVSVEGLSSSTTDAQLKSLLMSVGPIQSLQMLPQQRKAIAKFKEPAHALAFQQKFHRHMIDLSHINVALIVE

A further assay deals with T9, TIAL1 (Homo sapiens, UniProt Q01085).
T9 sequence: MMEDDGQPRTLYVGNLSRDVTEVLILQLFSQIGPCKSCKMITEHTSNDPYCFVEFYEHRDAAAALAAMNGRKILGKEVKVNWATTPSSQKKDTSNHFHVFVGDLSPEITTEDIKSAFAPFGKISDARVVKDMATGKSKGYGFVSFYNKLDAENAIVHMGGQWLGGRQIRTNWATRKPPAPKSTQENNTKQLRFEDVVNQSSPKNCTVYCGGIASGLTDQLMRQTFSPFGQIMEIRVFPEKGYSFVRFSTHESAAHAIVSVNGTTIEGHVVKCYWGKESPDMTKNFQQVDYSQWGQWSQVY

The next assay has as its target T10, RNPS1 (Homo sapiens, UniProt Q15287).
T10 sequence: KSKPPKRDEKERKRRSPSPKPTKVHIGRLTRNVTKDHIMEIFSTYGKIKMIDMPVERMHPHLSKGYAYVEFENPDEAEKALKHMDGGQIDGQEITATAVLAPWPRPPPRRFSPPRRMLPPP

In the next assay the target is T11, SHARP(1) (Homo sapiens, UniProt Q96T58).
T11 sequence: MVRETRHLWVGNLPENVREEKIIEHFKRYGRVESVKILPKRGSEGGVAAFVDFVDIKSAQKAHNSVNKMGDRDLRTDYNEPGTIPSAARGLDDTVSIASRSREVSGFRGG

For the next assay, the target named is T12, RBMX2 (Homo sapiens, UniProt Q9Y388).
T12 sequence: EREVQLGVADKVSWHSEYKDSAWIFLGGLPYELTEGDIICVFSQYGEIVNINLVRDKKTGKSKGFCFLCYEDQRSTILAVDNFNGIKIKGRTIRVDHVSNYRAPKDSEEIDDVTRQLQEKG

The target of another assay is T13, RDM1 (Homo sapiens, UniProt Q8NG50).
T13 sequence: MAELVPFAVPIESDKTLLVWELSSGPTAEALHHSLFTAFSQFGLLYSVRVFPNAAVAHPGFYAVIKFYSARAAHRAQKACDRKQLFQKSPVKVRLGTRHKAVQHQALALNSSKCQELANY

In a further assay the target is T14, SHARP(2-4) (Homo sapiens, UniProt Q96T58).
T14 sequence: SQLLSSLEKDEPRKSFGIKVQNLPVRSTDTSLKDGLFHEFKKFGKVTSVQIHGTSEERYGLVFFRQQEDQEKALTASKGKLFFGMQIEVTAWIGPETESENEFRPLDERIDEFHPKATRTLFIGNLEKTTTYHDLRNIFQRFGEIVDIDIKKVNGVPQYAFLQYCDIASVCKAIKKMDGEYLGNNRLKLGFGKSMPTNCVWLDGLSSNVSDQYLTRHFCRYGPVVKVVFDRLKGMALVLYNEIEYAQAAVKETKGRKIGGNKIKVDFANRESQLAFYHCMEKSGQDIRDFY

RBMY1A1 / RBMY1B, sequence (P0DJD3 1-110): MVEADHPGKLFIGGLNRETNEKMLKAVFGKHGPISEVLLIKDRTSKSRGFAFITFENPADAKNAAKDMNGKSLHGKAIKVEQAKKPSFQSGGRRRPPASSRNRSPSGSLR
PKR(1-2), sequence (P19525 1-186): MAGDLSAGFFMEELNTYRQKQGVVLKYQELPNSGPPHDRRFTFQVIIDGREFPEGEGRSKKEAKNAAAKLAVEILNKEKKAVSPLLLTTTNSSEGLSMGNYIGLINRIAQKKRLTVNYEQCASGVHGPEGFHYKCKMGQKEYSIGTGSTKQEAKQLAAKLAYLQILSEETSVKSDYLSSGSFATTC
SRSF10, sequence (O75494 1-120): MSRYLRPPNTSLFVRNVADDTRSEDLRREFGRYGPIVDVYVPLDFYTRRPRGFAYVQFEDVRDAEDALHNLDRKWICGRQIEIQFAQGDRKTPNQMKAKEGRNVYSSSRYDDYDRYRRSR
DDX9(1)/DHX9, sequence (Q08211 1-89): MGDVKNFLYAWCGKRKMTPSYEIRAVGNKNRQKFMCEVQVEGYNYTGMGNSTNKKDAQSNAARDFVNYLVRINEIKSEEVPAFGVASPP
hnRNP E1(1-2), sequence (Q15365 1-183): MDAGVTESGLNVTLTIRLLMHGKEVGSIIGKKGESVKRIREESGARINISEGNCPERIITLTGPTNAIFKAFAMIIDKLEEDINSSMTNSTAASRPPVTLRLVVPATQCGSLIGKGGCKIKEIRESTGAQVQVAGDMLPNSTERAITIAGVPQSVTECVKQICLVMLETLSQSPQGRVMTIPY
DDX9(2)/DHX9, sequence (Q08211 161-271): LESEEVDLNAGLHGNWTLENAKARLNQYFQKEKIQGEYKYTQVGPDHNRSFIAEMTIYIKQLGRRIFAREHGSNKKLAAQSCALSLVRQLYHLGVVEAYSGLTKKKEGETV

Turning to UGAGGUAGUAGGUUGUGUGGUU, the binding signal with PPRC1 turned out to be 155 ± 53.3 fluorescence intensity; with RBM26(1) it was 1560 ± 215 fluorescence intensity; with ZNF638, 57.9 ± 2.93 fluorescence intensity; in the assay with PKR(1-2) it was 53.5 ± 3.56 fluorescence intensity; with TIA1, 871 ± 40.8 fluorescence intensity; in the assay with ADAR(3), 31.8 ± 4.56 fluorescence intensity. Moreover, the binding signal in the assay with DDX9(1)/DHX9 was found to be 68.5 ± 11.3 fluorescence intensity; in the assay with SETD1B, 24.2 ± 1.14 fluorescence intensity; with ADAR(2), 22.6 ± 1.85 fluorescence intensity; with RBM33, 32.8 ± 1.94 fluorescence intensity; with hnRNP E1(1-2), 34.9 ± 2.48 fluorescence intensity; in the assay with TIAL1, 740 ± 11.2 fluorescence intensity. Moreover, the binding signal with RNPS1 is 565 ± 18.8 fluorescence intensity; in the assay with RBMY1A1 / RBMY1B it was 1360 ± 32 fluorescence intensity; with SHARP(1) it was 1119.4 ± 0.849 fluorescence intensity; with RBMX2 it was 111 ± 6.68 fluorescence intensity; in the assay with RDM1 it was 427 ± 12.9 fluorescence intensity; with SHARP(2-4), 1000 ± 18.8 fluorescence intensity. Also, the binding signal was 467 ± 36.1 fluorescence intensity with SRSF10 and 53.91 ± 0.134 fluorescence intensity in the assay with DDX9(2)/DHX9.

Regarding UGAGGUAGUAGGUUGUAUAGUU, the binding signal in the assay with PPRC1 was 24.9 ± 1.13 fluorescence intensity; in the assay with RBM26(1), 395 ± 44.7 fluorescence intensity; with TIA1, 584.8 ± 5.47 fluorescence intensity; in the assay with SETD1B it was 21.4 ± 1.84 fluorescence intensity; in the assay with ADAR(2), 21.92 ± 0.0141 fluorescence intensity; with RBM33, 24.2 ± 0.735 fluorescence intensity. Also, the binding signal in the assay with TIAL1 was 437 ± 10.1 fluorescence intensity; with RNPS1, 45.1 ± 1.35 fluorescence intensity; in the assay with RBMY1A1 / RBMY1B it was 754 ± 30.5 fluorescence intensity; with SHARP(1), 63 ± 1.09 fluorescence intensity; in the assay with RBMX2, 34.7 ± 8.67 fluorescence intensity; with RDM1, 46.4 ± 1.9 fluorescence intensity. Further, the binding signal came to 138 ± 34.1 fluorescence intensity in the assay with SHARP(2-4) and 91 ± 3.12 fluorescence intensity with SRSF10.

As to CAGUGCAAUGAUGAAAGGGCAU, the binding signal in the assay with PPRC1 worked out at 43 ± 4.72 fluorescence intensity; with RBM26(1) it was 478 ± 6.75 fluorescence intensity; with ZNF638, 33.6 ± 1.92 fluorescence intensity; in the assay with TIA1 it was 537.8 ± 3.27 fluorescence intensity; with ADAR(2), 22 ± 1.29 fluorescence intensity; with RBM33, 26.1 ± 1.95 fluorescence intensity. In addition, the binding signal worked out at 26.8 ± 0.919 fluorescence intensity in the assay with hnRNP E1(1-2); 523 ± 28 fluorescence intensity with TIAL1; 160 ± 25.6 fluorescence intensity with RNPS1; 1153 ± 5.4 fluorescence intensity with RBMY1A1 / RBMY1B; 1723 ± 15.7 fluorescence intensity with SHARP(1); 29.6 ± 4.16 fluorescence intensity with RBMX2. Moreover, the binding signal was found to be 185 ± 14.8 fluorescence intensity with RDM1, 630 ± 20.1 fluorescence intensity with SHARP(2-4), 865.4 ± 6.43 fluorescence intensity with SRSF10 and 26 ± 1.37 fluorescence intensity with DDX9(2)/DHX9.

Turning to AGAGGUAGUAGGUUGCAUAGUU, the binding signal in the assay with PPRC1 came to 97 ± 3.22 fluorescence intensity; in the assay with RBM26(1), 1530 ± 59.8 fluorescence intensity; with ZNF638, 29.21 ± 0.262 fluorescence intensity; in the assay with PKR(1-2), 24.8 ± 1.68 fluorescence intensity; in the assay with TIA1, 1240 ± 50.7 fluorescence intensity; in the assay with ADAR(3), 24.2 ± 0.771 fluorescence intensity. Also, the binding signal with DDX9(1)/DHX9 stood at 29.6 ± 4.33 fluorescence intensity; with SETD1B, 20.2 ± 1.15 fluorescence intensity; with ADAR(2), 23.9 ± 0.346 fluorescence intensity; in the assay with RBM33, 28.3 ± 2.28 fluorescence intensity; with hnRNP E1(1-2), 27.4 ± 2.06 fluorescence intensity; with TIAL1 it was 1020 ± 13.1 fluorescence intensity. Also, the binding signal in the assay with RNPS1 came out at 183 ± 12.6 fluorescence intensity; in the assay with RBMY1A1 / RBMY1B it was 2000 ± 49 fluorescence intensity; with SHARP(1) it was 423 ± 5.21 fluorescence intensity; with RBMX2, 65.8 ± 17.9 fluorescence intensity; with RDM1, 230 ± 20.4 fluorescence intensity; with SHARP(2-4), 711 ± 17.9 fluorescence intensity. Moreover, the binding signal with SRSF10 stood at 422 ± 31.8 fluorescence intensity; with DDX9(2)/DHX9 it was 33 ± 2.41 fluorescence intensity.

For the sequence UAGCUUAUCAGACUGAUGUUGA, the binding signal with RBM26(1) is 31 ± 1.68 fluorescence intensity; in the assay with TIA1 it was 631 ± 33.9 fluorescence intensity; in the assay with ADAR(2) it was 23.2 ± 3.02 fluorescence intensity; with TIAL1 it was 684 ± 18.7 fluorescence intensity; with RBMY1A1 / RBMY1B it was 602 ± 35.9 fluorescence intensity; with SHARP(1), 32 ± 6.87 fluorescence intensity. The binding signal in the assay with RBMX2 was determined as 21.4 ± 3.97 fluorescence intensity; in the assay with RDM1 it was 21.8 ± 0.523 fluorescence intensity; with SHARP(2-4), 705 ± 41.5 fluorescence intensity; with SRSF10, 33.4 ± 2.35 fluorescence intensity.

As for UGAGGUAGUAGGUUGUAUGGUU, the binding signal in the assay with PPRC1 stood at 134 ± 3.36 fluorescence intensity; in the assay with RBM26(1), 1460 ± 57.5 fluorescence intensity; with ZNF638, 38.3 ± 1.35 fluorescence intensity; with PKR(1-2) it was 28.7 ± 2.65 fluorescence intensity; in the assay with TIA1, 1030 ± 40.8 fluorescence intensity; in the assay with ADAR(3) it was 30.3 ± 3.34 fluorescence intensity. Also, the binding signal came to 49.7 ± 9.25 fluorescence intensity with DDX9(1)/DHX9; 22.4 ± 0.396 fluorescence intensity with SETD1B; 22.7 ± 0.559 fluorescence intensity in the assay with ADAR(2); 40.1 ± 0.601 fluorescence intensity with RBM33; 26.7 ± 0.438 fluorescence intensity with hnRNP E1(1-2); 789 ± 12.4 fluorescence intensity with TIAL1. Besides, the binding signal with RNPS1 turned out to be 294 ± 40.2 fluorescence intensity; in the assay with RBMY1A1 / RBMY1B, 1403 ± 13.2 fluorescence intensity; with SHARP(1), 702.32 ± 0.332 fluorescence intensity; with RBMX2, 69.6 ± 0.757 fluorescence intensity; in the assay with RDM1, 232 ± 12 fluorescence intensity; with SHARP(2-4), 710 ± 31.7 fluorescence intensity. In addition, the figures for the binding signal with SRSF10 and with DDX9(2)/DHX9 were 375 ± 21.5 fluorescence intensity and 44.6 ± 4.16 fluorescence intensity, respectively.
